Data as given in ChEMBL document CHEMBL3988442, “University of Dundee, Small-Polar-MMV Screening Library” (2021).
Among all 48,000 compounds or so, about 13,000 (27%) showed an effect of 50% or more. Some of the results follow.

These molecules were tested on Wolbachia pipientis (assay: Anti-Wolbachia Cell-Based Screen). Conditions: 5 µM.
Assay type: functional
Design: scale not given: in the data most compounds retested in dose-response had high values

SMILES	Percent Effect [%]
Cn1cc(CN2CC(C(=O)Nc3ccccc3)C3(CCOCC3)C2)cn1.O=C(O)C(F)(F)F (centres undefined)	0.729
CC(C)NC(=O)C1CN(C(N)=O)Cc2ccnn2C1 (centres undefined)	-7.077
Cc1cnc(NCCCN2CCCCC2CO)nc1 (centres undefined)	67.94
COc1ccc(C(=O)N2CC[C@@H](N3CCC(O)CC3)[C@H](O)C2)cc1C	-6.669
CCCOc1ccc(CNC(=O)N2CCC(C(N)=O)C2)cc1 (centres undefined)	0.5279
Oc1cccc(CNCC2CCCO2)c1 (centres undefined)	10.1
CCN(CC)Cc1ccccc1NC(=O)N(C)Cc1ccccc1O	-1.773
CS(=O)(=O)c1ccc(CN2CCCCC2c2cccc(F)c2)cc1 (centres undefined)	5.873
CC(=O)N1CCN(C(C)C)CC(COc2ccccc2)C1 (centres undefined)	109.4
CN1[C@H](Cn2cccn2)C[C@@H]2CN(Cc3cccs3)CC[C@@H]21.O=C(O)C(F)(F)F.O=C(O)C(F)(F)F.O=C(O)C(F)(F)F	118
COCC(=O)NCc1cccnc1-n1cnc2ccccc21	13.4
CCOC(=O)C1CCN(C(=O)CN2CCCC2c2cc(C)no2)CC1 (centres undefined)	-7.861
Cc1ccccc1C(C#N)NC(=O)c1cccc2c1OCCO2 (centres undefined)	0.1196
CCOC(=O)CSc1ccc(-c2nc(C)no2)cn1	-12.26
CCOc1cccc(C(C)NC(=O)N2CCC(C(N)=O)CC2)c1 (centres undefined)	-12.9
COc1cccc(-c2cccc(N3CCC(N[C@@H]4CCOC4)CC3)c2)c1	68.86
CCn1ncc2c1C(COC)CN(Cc1cccnc1)C2.O=C(O)C(F)(F)F.O=C(O)C(F)(F)F.O=C(O)C(F)(F)F (centres undefined)	103
CC(C)CC(C)(CNC(=O)c1cnccn1)NC(=O)c1cnccn1 (centres undefined)	15.43
Cc1nn(C)c(C)c1CCC(=O)OCC(=O)N1CCc2sccc2C1	-1.071
O=C1NC(c2ccccc2)=N[C@@]12CC[C@@H]1CN(Cc3nccs3)C[C@@H]12	-1.68
O=C(O)C1CN(Cc2cccc(-c3ccccn3)c2)CCO1 (centres undefined)	102.3
Cc1nc(CN(C)C(=O)C2CCC(=O)N(CCN(C)C)C2)cs1 (centres undefined)	7.495
O=C(O)C(F)(F)F.O=C(O)[C@]12CCCN(CC3CCOC3)C[C@H]1CN(c1ncccn1)C2 (some centres undefined)	119
CC(C)C(=O)NC(Cc1cc(N(C)C)nc(C2CC2)n1)c1ccccc1 (centres undefined)	86.08
CC(C)Oc1cccc(Cc2nc3c([nH]2)CCCNC3=O)c1	11.57
Cc1cc2c(=O)n3c(nc2s1)CCN(C(=O)c1cnn(C)c1C)CC3	-11.91

SMILES	Percent Effect [%]
CCCn1ncc(CN(CCN(C)C)Cc2ccsc2)c1C	0.1145
O=C(NCCNS(=O)(=O)c1cc(F)cc(F)c1)c1ccoc1	3.11
O=C(Cc1cn2ccccc2n1)N1CCCC(n2ccnc2)C1 (centres undefined)	115.6
CC(C)Nc1ncc(CN2C[C@@H](CN3CCC(O)CC3)[C@@H](CO)C2)cn1	-6.538
CCOc1ccc2nc(NC(=O)c3c(C(=O)O)cnn3C)sc2c1	-2.899
CCCN(Cc1nccn1C)C(=O)c1cnn[nH]1	-16.97
C=C(C)COc1cccc(C(=O)N(CC)Cc2noc(C)n2)c1	-33.22
Cc1noc(CCCC(=O)N2CCNC(=O)C2)n1	-6.568
Cc1ncc(C(=O)NCCNc2ncccn2)s1	110.1
COC(=O)CNC(=O)CC1COc2ccc(C(=O)N(C)C)cc2N1C (centres undefined)	-21.78
O=C(CSCC1CC1)N1CCCN(c2ccc(F)cc2)CC1	101.8
CN(C)CCN(Cc1ccc(C(F)(F)F)cc1)C(=O)c1cc[nH]n1	-18.8
COc1cccc(-c2cc(-c3nc(CN4CCN(C)CC4)no3)[nH]n2)c1	0.4618
NC(=O)c1cccc(CC2CCN(C(=O)Cn3cnnn3)C2)c1 (centres undefined)	-10.16
Cc1cc(-c2ccc(=O)n(C3CCN(C(=O)C4CCC4)CC3)n2)c(C)o1	91.93
CCN(CC)[C@@H]1CN(Cc2ccc(C)o2)[C@@H]2CCCO[C@H]12	-8.708
Cc1cccc(COC[C@@]23CCC[C@@H]2CN(C(=O)Cc2ccco2)C3)n1	13.36
CC(C)NC(=O)CCNC(=O)c1cc(Br)cn1C(C)C	8.916
CO[C@@H]1CC[C@H]2[C@H]1OCCN2Cc1ccc(F)c(F)c1.O=C(O)C(F)(F)F	101.8
COCC(=O)N[C@H]1C[C@@H](Cc2cc(CN3CCCCC3)on2)C1(C)C	11.93
CNc1cccc(C2CCCN(C(=O)c3ccncc3)C2)n1 (centres undefined)	-7.86
COc1ccccc1N1CCN(C(=O)Cn2nc(C)cc2C)CC1(C)C	-9.26
O=C(CN1CCOc2ccc(Cl)cc21)NCCCn1ccnc1	9.044
Cc1nc(C)n(C2CCCN(C(=O)c3nc(C)n4ccccc34)C2)n1 (centres undefined)	-12.32
CCN(C)S(=O)(=O)c1ccc(Cl)cc1C#N	-3.723
CN(Cc1ccco1)C(=O)c1ccc(=O)n(C)c1	12.27

SMILES	Percent Effect [%]
Cc1cc(NCc2ccc(N3CCNC(=O)C3)cc2)nc(C)n1	3.077
Cn1cc(C(=O)N2CCCC(c3cc(O)n(C)n3)C2)cn1 (centres undefined)	108
c1ccc(SCCN2CCCC(Cn3ccnc3)C2)cc1 (centres undefined)	-2.811
CS(=O)(=O)CCCN1CCOC2(CCc3ccccc32)C1 (centres undefined)	-1.468
O[C@@H]1CN(Cc2cc(Cl)cc3cccnc23)C[C@@H]1O	10.63
Cc1cc(NC(=O)NCCc2ccsc2)n(C)n1	2.6
COC(=O)C(c1cc(F)ccc1F)N(C)C(=O)c1csnn1 (centres undefined)	3.05
CC(C)(C)NC(=O)C1CSCN1S(=O)(=O)c1cccc(F)c1 (centres undefined)	1.077
CCn1nc(CC(C)C)cc1C(=O)NCCn1cccc1	-13.46
Cc1cc(-c2nnn(CCNS(C)(=O)=O)n2)ccc1F	-4.563
CS(=O)(=O)NCC1CCCN(C(=O)c2ccc3c(c2)CCCC3)C1 (centres undefined)	4.156
Cc1nnc(SCC(=O)N2CCC3(CC2)c2ccccc2CC3O)o1 (centres undefined)	-11.87
CC(C)c1nc(CN(C)C(=O)CNS(=O)(=O)c2cccs2)cs1	-16.12
CCCN(CCc1cccc(F)c1)c1ccc2nnnn2n1	9.519
CCN1CCN(C(=O)C(C)N2CCc3cncnc3C2)CC1 (centres undefined)	4.565
CCN(CC(C)C#N)C(=O)CNc1cc(Cl)ccc1C(N)=O (centres undefined)	109.4
CS(=O)(=O)N1CCC(c2cnc(-c3cn[nH]c3)cn2)CC1	122.9581
COc1ccc(-c2n[nH]cc2CN(C)Cc2ccoc2)c(F)c1	10.13
Cc1ncc2c(n1)CN(CC(=O)Nc1nccs1)CC2	121.1
Cc1ccc(F)c(C(=O)N2CCN(S(C)(=O)=O)[C@@H](C)C2)c1	7.436
c1ccc(CCCn2ccnc2-c2cn(C3CCNCC3)nn2)nc1	103.3
Cl.c1cnc(N2CCCC(NCc3ccc(-n4ccnc4)cc3)C2)nc1 (centres undefined)	24.04
COc1cc2c(cc1OC)CN(C(=O)NC(C)c1nncn1C)CC2 (centres undefined)	-16.43
CN1CC(c2ccccc2)CC12CCN(C(=O)c1ccncc1)CC2 (centres undefined)	-13.44
COc1cc(C(=O)NCc2ccc3c(c2)CCCN3C)cc(OC)c1Br	103.6
Cc1oncc1C(=O)N1CCCc2c(C#N)nn(C)c2C1	10.9

SMILES	Percent Effect [%]
CN(Cc1ccco1)C(=O)CN1C(=O)c2ccccc2C1=O	72.08
CCCC1(CO)CCCN(C(=O)CN2CCN(CC)CC2)C1 (centres undefined)	98.5
O=C(CC1CC1)NCc1cn2c(n1)CN(Cc1cccnc1)CC2.O=C(O)C(F)(F)F.O=C(O)C(F)(F)F	-16.83
CCn1ccnc1CN(C)Cc1nc(CCC(C)C)no1	-3.993
CC(C)CN1CCCC(c2nc(O)c3cc(F)ccc3n2)C1 (centres undefined)	102.2
CCn1c(C2CCCN(Cc3nccn3CCOC)C2)nn(C)c1=O (centres undefined)	3.298
CCn1nc(Br)nc1Sc1ccccc1NC(C)=O	119.4
Cc1nnc(CSc2n[nH]c(-c3ccccn3)n2)o1	3.251
CNc1nc(N2CCN(C)C(CCO)C2)nc2c1CCC2 (centres undefined)	-12.86
O=C(NC[C@H]1OC[C@@H](NCc2ccccn2)[C@@H]1O)c1ccncc1	-10.69
Cc1ccc(CN2C(=O)CC[C@]23CC[C@@H](NCC2CCOC2)CC3)cc1.O=C(O)C(F)(F)F (some centres undefined)	-23.04
Cc1cnn(CC(C)NCc2csc(-c3ccco3)n2)c1 (centres undefined)	6.093
CCc1cc(=O)[nH]c2nnc(SCC(=O)NC(C)C)n12	9.216
CCCn1cnnc1CNC(=O)C1COc2ccc(OC)cc2C1 (centres undefined)	-4.97
O=C(NCCNCc1cccc2c1OCCCO2)C1CCCC1	-19.03
CC(C)CCc1nc(CNCC2CN(C)CCO2)cs1 (centres undefined)	94.45
O=C(Nc1ccccc1)[C@H]1O[C@H](CCN2CCCCC2)CC[C@@H]1O	-9.518
CCc1nc(C)c(CN2CCN(c3ncnc4c(C)csc34)CC2)[nH]1	6.188
COCCN1CCN(CC(=O)N(C)Cc2ccc(F)cc2)CC1C (centres undefined)	0.8723
CCS(=O)(=O)N1CCC(c2nnc(CN3CCCCCC3)n2C)CC1	-3.352
O=S(=O)(C1CC1)N1CCO[C@@H]2CN(Cc3ccco3)C[C@@H]2C1	3.474
CN1CCOC(C(=O)Nc2nnc(Cc3ccc(F)cc3)[nH]2)C1 (centres undefined)	-0.8523
CC(C)S(=O)(=O)CC(=O)N(Cc1ccsc1)c1ccccc1	-3.342
Cn1cc(C#N)cc1C(=O)NC1(C#N)CCSCC1	-2.619
Cc1cc(N(C)C)nc(N2CCCC2c2ccccn2)n1 (centres undefined)	92.86
CS(=O)(=O)N1C[C@@H]2CC[C@H](C1)N(C(=O)CCc1n[nH]c3c1CCCC3)C2	-4.237
